High-throughput results: PubChem, National Center for Advancing Translational Sciences (NCATS)
Shown are actives, neighbours in structure and some others; about 14% of the full set was active somewhere.
HCMV antiviral: human cytomegalovirus inhibition; AID 1259415; 4.5% of 410,000 active; HFF cells, HCMV-luciferase reporter, 72 h; hits give low values; activity change, negative = inhibition, % at 57.5 µM; in the data active means activity change below about -60%; inconclusive means no clear call, values can overlap the other calls; inactive means above about -39%
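Screen run at 2 compound doses on HFFs infected with reporter HCMV, MOI 1 PFU/cell. Luciferase activity from cell lysates at 72 h post infection gave inhibition relative to buffer-only and Salinomycin wells.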
Sm TGR inh: S. mansoni TGR enzyme inhibition; Q962Y6; purified TGR, DTNB reduction, TNB absorbance 405 nm; Potency, µM (doses to about 114 µM), for the others: at the highest dose activity change, negative = inhibition, most hits filed as inhibitors; 3% of 360,000 active; AID 485364; further: potency means the concentration at half of the fitted maximal effect; nearly all actives have a fitted effect of over 60% in size
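TGR 20 nM + NADPH 100 uM (dispensed conc.), cpd preinc 15 min RT; start with NADPH (500 uM addition) then DTNB (15 mM addition). Kinetic TNB absorbance, 405 nm filter. Four-parameter Hill fit across titration.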
FBPA Giardia inh: blocks Giardia fructose-bisphosphate aldolase activity; A8B2U2; AID 2451; purified Giardia FBPA; Potency, µM (top dose mostly 59.6 µM), without a hit: at the top dose activity, negative = inhibition, actives largely listed as inhibitors; 0.71% of 290,000 active; further: potency means the concentration at half of the fitted maximal effect; nearly all actives have a fitted effect of over 55% in size
Target sequence (A8B2U2 whole entry, looked up): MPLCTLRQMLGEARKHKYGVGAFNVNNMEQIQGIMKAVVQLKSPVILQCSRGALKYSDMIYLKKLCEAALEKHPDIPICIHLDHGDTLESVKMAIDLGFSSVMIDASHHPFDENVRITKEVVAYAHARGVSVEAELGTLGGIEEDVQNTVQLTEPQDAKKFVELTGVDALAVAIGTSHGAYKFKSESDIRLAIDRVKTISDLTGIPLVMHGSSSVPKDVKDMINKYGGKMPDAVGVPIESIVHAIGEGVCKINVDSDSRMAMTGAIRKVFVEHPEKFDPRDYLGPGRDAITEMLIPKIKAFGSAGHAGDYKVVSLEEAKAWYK
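40 nM FBPA preincubated 10 min at RT with compound (up to 57.5 uM final), then substrate plus GAPDH/TPI/NAD/arsenate coupling and diaphorase/resazurin added. Fluorescence read after 20 min at RT, 525/598 nm.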
Pf growth 96h: P. falciparum growth inhibition at 96 hours; 6.9% of 320,000 active; P. falciparum luciferase reporter growth, 96 h; Potency, µM (highest dose often 28.7 µM), without a hit: top-dose activity change, negative = inhibition, hits mostly inhibitors; further: potency means the concentration at half of the fitted maximal effect
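Cell-based qHTS: luciferase-tagged P. falciparum in erythrocytes (2% hematocrit, 0.05% parasitemia final) incubated with compounds for 96 hours, 37 C, 5% CO2; luciferase detection reagent then added and luminescence measured.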
Pf growth 48h: P. falciparum growth inhibition at 48 hours (one generation) | P. falciparum luciferase growth in erythrocytes, 48 h | Potency, µM (top dose mostly 28.7 µM), for inactives: top-dose activity change, negative = inhibition, most hits filed as inhibitors | 5.9% of 310,000 active | AID 504832; further: potency means the concentration at half of the fitted maximal effect
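Luciferase-expressing parasites in RBCs, 2% Hct / 0.1% parasitemia final; RPMI 1640 + 0.5% Albumax; 37 C, 5% CO2, one generation; luminescence read-out, lower signal = inhibition.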
* hit, by the source's call. Unless noted, the call rests on the fitted dose curve; in most records, active means well fitted curve in the direction sought with a large enough effect; inconclusive means small, poorly fitted or top-dose-only effect, or another doubt; inactive means no such curve, though single readings can be large; an effect the other way counts as inactive or inconclusive. On the % scale 0 is the no-effect control and ±100 the full control effect.

CC(/C=C/c1ccco1)=N\NC(=O)c1cc(C)[nH]n1 was read as HCMV antiviral 0, Sm TGR inh 28µM*, FBPA Giardia inh inconclusive, Pf growth 96h 10% and Pf growth 48h 5%.
For COC(=O)c1ccc(NC(=O)C2CCCN2C(=O)OCc2ccccc2)cc1 (centres undefined) the results were HCMV antiviral -11, Sm TGR inh 4%, FBPA Giardia inh -3%, Pf growth 96h 5.9µM* and Pf growth 48h 3%.
For CCOC(=O)c1c(C)[nH]c(C)c1S(=O)(=O)N1CCN(c2ccc(F)cc2)CC1 the results were HCMV antiviral 29, Sm TGR inh -8%, Pf growth 96h 8.3µM* and Pf growth 48h -6%.
Screening Cc1ccc(Cl)cc1NC(=O)CN1CCN(S(=O)(=O)N2CCC(C)CC2)CC1 returned HCMV antiviral -10, Sm TGR inh -2%, FBPA Giardia inh -5%, Pf growth 96h 7% and Pf growth 48h 5%.
`Cc1ccc(-c2nnc(SCC(=O)N3CCCc4ccccc43)o2)cc1` gave HCMV antiviral -9 and Sm TGR inh -2%.
For CC(=O)Oc1ccc2oc(/C=C/N(C)C)c([N+](=O)[O-])c2c1 the results were HCMV antiviral 22, Sm TGR inh -16%, FBPA Giardia inh 1% and Pf growth 96h inconclusive.
Screening CC(NC(=O)c1ccc(OC2CCN(C(=O)c3cccnc3)CC2)cc1)C1CC1 (centres undefined) returned HCMV antiviral 18, Sm TGR inh 9%, FBPA Giardia inh 4%, Pf growth 96h 12µM* and Pf growth 48h 18%.
For CN(C)CC/C=C1\c2ccccc2Sc2ccc(Cl)cc21 the results were HCMV antiviral -7, Sm TGR inh -7%, FBPA Giardia inh -7%, Pf growth 96h 13µM* and Pf growth 48h 15µM*.
`CCC(O)C1CCN(C(=O)c2ccc(OC3CCN(Cc4ccccn4)CC3)cc2)CC1` (centres undefined) gave HCMV antiviral -16, Sm TGR inh inconclusive, Pf growth 96h -2% and Pf growth 48h inconclusive.
For Cc1cccc(NCc2ccc(Br)cc2)n1 the results were HCMV antiviral inconclusive, Sm TGR inh 0%, FBPA Giardia inh 0%, Pf growth 96h -5% and Pf growth 48h -26%.
Screening COc1ncc2ncc(=O)n(C[C@H]3CCCO3)c2n1 returned FBPA Giardia inh -2%.
CC(=O)c1ccc(OCCOc2ccc(Cl)c3cccnc23)cc1 was read as HCMV antiviral 5, Sm TGR inh -3%, FBPA Giardia inh 0%, Pf growth 96h -26% and Pf growth 48h 17%.
CC(=O)Nc1nnc(SCC(=O)Nc2nc(C)cs2)s1 was read as HCMV antiviral 76, Sm TGR inh -11%, Pf growth 96h -3% and Pf growth 48h 2%.
Screening Cn1c(Cl)c(C(=O)Nc2ccccc2)c2ccccc21 returned HCMV antiviral 76, Sm TGR inh 1%, FBPA Giardia inh -3%, Pf growth 96h 51% and Pf growth 48h 7%.
Screening Cc1c(Cl)cccc1NC(=O)CSc1nncn1-c1ccccn1 returned HCMV antiviral -7, Sm TGR inh 3%, FBPA Giardia inh 3%, Pf growth 96h 4% and Pf growth 48h 29%.
`CC1CC(C)(C)Nc2ccc(N=O)cc21` (centres undefined) gave HCMV antiviral -60*, Sm TGR inh 14µM*, FBPA Giardia inh inconclusive, Pf growth 96h -1% and Pf growth 48h inconclusive.
`CCOC(=O)c1oc2nc3c(cc2c1N)CCCC3` gave HCMV antiviral 76, Sm TGR inh -4%, FBPA Giardia inh -8%, Pf growth 96h 12µM* and Pf growth 48h 203%.
Screening C#CCOCCOCCOCCNc1nc(N2CCOCC2)nc(N2CCN(C(=O)CCCCCCCCCCNC(=O)[C@H](CO)n3cc(CCCCCN)nn3)CC2)n1 returned HCMV antiviral -14, Sm TGR inh -35%, Pf growth 96h 0.83µM* and Pf growth 48h 0.33µM*.
Screening O=C(NCC(c1ccco1)N1CCN(c2ccccc2)CC1)OCc1ccccc1 (centres undefined) returned HCMV antiviral 9, Sm TGR inh -4%, FBPA Giardia inh -4%, Pf growth 96h 4.1µM* and Pf growth 48h inconclusive.
Screening COc1cc(OC)cc(-c2cc3nc(C)c(CCC(=O)Nc4ccccc4OC)c(C)n3n2)c1 returned HCMV antiviral -62* and Sm TGR inh 1%.
`COc1ncccc1-c1nnn(-c2ccc(Cl)nc2)n1` gave HCMV antiviral 100, Sm TGR inh 25µM*, FBPA Giardia inh -3%, Pf growth 96h 141% and Pf growth 48h 102%.
Screening OCCNCc1cc(Br)ccc1OCc1ccccc1Cl returned HCMV antiviral -61*, Sm TGR inh -25%, FBPA Giardia inh -1%, Pf growth 96h inconclusive and Pf growth 48h inconclusive.
Screening CSc1c(CC(=O)Nc2ccc(F)cc2)n(Cc2ccccc2)c2ccccc12 returned HCMV antiviral -62*, Sm TGR inh 4%, FBPA Giardia inh 1%, Pf growth 96h 13µM* and Pf growth 48h 7.4µM*.
Fc1ccccc1CSc1ccc(-c2ccco2)nn1 was read as HCMV antiviral -18, Sm TGR inh 32µM*, FBPA Giardia inh -1%, Pf growth 96h 180% and Pf growth 48h 248%.
Screening O=C(CC1CC1)Nc1ccc2c(c1)[C@H]1C[C@H](CC(=O)N3CCc4ccccc4C3)O[C@@H](CO)[C@H]1O2 returned HCMV antiviral 21.
Screening COc1ccc(C2C(C(C)=O)=C(O)C(=O)N2c2ccc(Br)cn2)cc1 (centres undefined) returned HCMV antiviral 26, Sm TGR inh -24%, FBPA Giardia inh 3%, Pf growth 96h 4.1µM* and Pf growth 48h inconclusive.
Screening COC(=O)n1c(=O)oc2cc(S(=O)(=O)N3CCCCC3)ccc21 returned HCMV antiviral -27, Sm TGR inh 0%, FBPA Giardia inh 7%, Pf growth 96h 160% and Pf growth 48h -12%.
For COc1cccc(CNC(=O)c2c(C)nn(-c3ccc(F)cc3)c2-n2cccc2)c1 the results were HCMV antiviral -29 and Sm TGR inh 7%.
For COc1ccc(/C=N/NC(=O)CCOc2ccccc2C)cc1OC the results were HCMV antiviral -79*, Sm TGR inh 0%, FBPA Giardia inh 2%, Pf growth 96h inconclusive and Pf growth 48h -13%.
Screening CSc1c(CC(=O)Nc2ccccc2)n(C)c2ccccc12 returned HCMV antiviral -37, Sm TGR inh 13%, FBPA Giardia inh 18%, Pf growth 96h inconclusive and Pf growth 48h 10µM*.
`Cc1csc(NC(=O)CS(=O)(=O)Cc2ccccc2)n1` gave HCMV antiviral -71*, FBPA Giardia inh 1%, Pf growth 96h 162% and Pf growth 48h 2%.
For O=C(Cn1c(=O)oc2cc(S(=O)(=O)N3CCCC3)ccc21)N1CCN(c2ccccn2)CC1 the results were HCMV antiviral -15, Sm TGR inh -4%, FBPA Giardia inh 2%, Pf growth 96h 12µM* and Pf growth 48h -7%.
For O=C(CSc1ccc2nnc(-c3cccc(F)c3)n2n1)NCc1ccco1 the results were HCMV antiviral 43, Sm TGR inh inconclusive, FBPA Giardia inh 0%, Pf growth 96h 6.6µM* and Pf growth 48h inconclusive.
`CC(C)c1oc(=O)cc2c1[C@@H](O)[C@H]1OC(=O)[C@@]3(C)C[C@@H](O)[C@@H](O)[C@@]2(C)C13` (some centres undefined) gave HCMV antiviral -98*, Sm TGR inh -9%, FBPA Giardia inh 1%, Pf growth 96h 1µM* and Pf growth 48h 1.5µM*.
